In PubChem BioAssay (EPA / NIEHS) one finds AC50 and outcome data, which are given here for 40 compounds.

Activity calls are given as the source filed them. How the source made its calls: active means hit-call score of the fitted dose curve at least 0.9, where 1 is the maximum; inactive means score below 0.9.

Chain of Paired box protein Pax-6 (Homo sapiens) (P26367 whole entry, looked up): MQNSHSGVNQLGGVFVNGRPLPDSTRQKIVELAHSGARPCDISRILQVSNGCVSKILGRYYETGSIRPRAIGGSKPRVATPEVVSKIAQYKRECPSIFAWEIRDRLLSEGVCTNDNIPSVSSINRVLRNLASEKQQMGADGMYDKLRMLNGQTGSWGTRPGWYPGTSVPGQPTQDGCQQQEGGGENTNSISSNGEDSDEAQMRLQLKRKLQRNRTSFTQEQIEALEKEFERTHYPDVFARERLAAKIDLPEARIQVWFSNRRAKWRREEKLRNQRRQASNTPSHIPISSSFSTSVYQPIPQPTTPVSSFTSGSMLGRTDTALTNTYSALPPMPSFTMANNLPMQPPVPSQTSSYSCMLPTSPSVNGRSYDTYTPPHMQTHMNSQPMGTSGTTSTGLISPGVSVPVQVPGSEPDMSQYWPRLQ

For this assay, the target named is Paired box protein Pax-6 (Homo sapiens) (UniProt P26367). Briefly: ATG_Pax6_CIS: Attagene CIS-FACTORIAL HepG2 Assay for human Paired Box 6 (PAX6) (AID 2282956). Conditions: HepG2 CIS-FACTORIAL PAX6 reporter transcription, RNA readout; actives raise or lower the signal. As for the experimental part:
ATG_CIS is a cell-based, multiplexed-readout assay that uses HepG2, a human liver cell line, with measurements taken at 24 hours after chemical dosing in a 24-well plate.ATG_Pax6_CIS is one of 52 assay component(s) measured or calculated from the ATG_CIS assay. It is designed to make measurements of mRNA induction, a form of inducible reporter, as detected with fluorescence intensity signals by Reverse transcription polymerase chain reaction (RT-PCR) and Capillary electrophoresis technology.Data from the assay component ATG_Pax6_CIS was analyzed into 1 assay endpoint. This assay endpoint, ATG_Pax6_CIS, was analyzed with bidirectional fitting relative to DMSO as the negative control and baseline of activity. Using a type of inducible reporter, measures of mRNA for gain or loss-of-signal activity can be used to understand the reporter gene at the transcription factor-level as they relate to the gene PAX6. Furthermore, this assay endpoint can be referred to as a primary readout, because this assay has produced multiple assay endpoints where this one serves a reporter gene function. To generalize the intended target to other relatable targets, this assay endpoint is annotated to the dna binding intended target family, where the subfamily is paired box protein.
Human liver HepG2 cells are transiently transfected with multiple reporter transcription units (MRTUs) in 6-well plates using FuGene 6 reagent (Roche; 3 ml FuGene/1 mg DNA). The MRTU constructs are regulated by a cis-regulating element (promoter). […] A major difference between the CIS and TRANS system is that in CIS activities of endogenous TFs are measured, whereas the TRANS assay evaluates changes in activities of exogenous, chimeric NR-Gal4 proteins. […] At the end of 24 hour incubation, total RNA was isolated using TriZol reagent (Invitrogen). The isolated RNA is then reverse-transcribed using oligo(dT) primer and Mo-MLV reverse transcriptase (Invitrogen) with DNAse I (Ambion) treatment for 30 min. The one-tenth of the produced cDNA was amplified by PCR using Taq DNA polymerase (Invitrogen) and two reporter sequence-specific primers. The PCR products were fluorescently labeled by primer extension with 6-arboxyfluorescein (6-FAM) 5'-labeled reporter sequence-specific primer (2 min at 95 C, 20 s at 68 C and 10 min at 72 C) and these products were digested with 5U of HpaI (New England Biolabs) for 2h at 37 C. The fragments were purified using Qiaquick PCR columns (Qiagen), analyzed on an ABI 3130xL genetic analyzer (Applied Biosystems) with peak positions identified by using a set of X-rhodamine (ROX)-labeled MapMarker1000 molecular weight standards (BioVentures). The raw capillary electrophoresis data was processed using Attagraph software (Attagene).
`CCN=C1C=CC(=C(c2ccc(N(CC)CC)cc2)c2ccc(N(CC)CC)cc2)c2ccccc21`: the AC50 is 1780 nM (active).

As for `Brc1ccccn1`, the outcome was inactive.

For `CN(N=O)C(=O)N[C@@H]1[C@@H](O)[C@H](O)[C@@H](CO)O[C@@H]1O`, the call was inactive.

Turning to `O=C(Cl)c1ccc(Cl)cc1Cl`, the call was inactive.

For `CCCCCCCC/C=C\CCCCCCCC(=O)N(C)CC(=O)O`, the result was inactive.

As for `CN1CN(C)CN(C)C1`, the compound was classed as inactive.

Turning to `CCCCCCCCCCCCCC[P+](CCCC)(CCCC)CCCC`, the AC50 is 810 nM (active).

For the compound `C=C(C)C(=O)OCC(F)(F)C(F)(F)C(F)(F)C(F)F`, the result was inactive.

Regarding `OCC(O)CC(F)(F)C(F)(F)C(F)(F)C(F)(F)C(F)(F)C(F)(F)C(F)(F)C(F)(F)F` (stereo not given), the compound was classed as inactive.

Turning to `CCOC(=O)CCC(C)=O`, the compound was called inactive.

Turning to `OCCCc1cccnc1`, the outcome was inactive.

For `NS(=O)(=O)C(F)(F)C(F)(F)C(F)(F)C(F)(F)C(F)(F)C(F)(F)F`, the compound was called inactive.

For `OC(O)C(F)(F)C(F)(F)F`, the call was inactive.

For the compound `CCCCC(CC)COC(=O)c1ccc(N(C)C)cc1` (stereo not given), the compound was called inactive.

Consider `O=S(=O)(Cl)C(F)(F)C(F)(F)C(F)(F)C(F)(F)C(F)(F)C(F)(F)C(F)(F)C(F)(F)F`, for which the call was inactive.

In the case of `O=C1OC(=O)c2ccc3c4c(ccc1c24)C(=O)OC3=O`, the compound was classed as inactive.

For the compound `CC(C)(C)c1cc(CCC(=O)OCC(COC(=O)CCc2cc(C(C)(C)C)c(O)c(C(C)(C)C)c2)(COC(=O)CCc2cc(C(C)(C)C)c(O)c(C(C)(C)C)c2)COC(=O)CCc2cc(C(C)(C)C)c(O)c(C(C)(C)C)c2)cc(C(C)(C)C)c1O`, the call was inactive.

On to `CC1=CC2C3C=CC(C3)C2C1C` (stereo not given), for which the compound was called inactive.

For the compound `CC(C)OC(=O)COc1ccc(Cl)cc1Cl`, the compound was classed as inactive.

For `CC1=CCC2C(=O)OC(=O)C2C1` (stereo not given), the result was inactive.

In the case of `Cc1ccc(O)c(-n2nc3ccccc3n2)c1`, the call was inactive.

Take `C=CC(=O)OCCC(F)(F)C(F)(F)C(F)(F)C(F)(F)F`: the compound was called inactive.

Turning to `O=C1C=CC(=O)N1c1ccc(Cc2ccc(N3C(=O)C=CC3=O)cc2)cc1`, the AC50 is 33400 nM (active).

Take `O=C=Nc1cccc2c(N=C=O)cccc12`: the call was inactive.

As to `CO[Si](C)(CCC(F)(F)C(F)(F)C(F)(F)C(F)(F)C(F)(F)C(F)(F)F)OC`, the compound was called inactive.

For the compound `CC(C)(C)c1cc(Cc2cc(C(C)(C)C)c(O)c(C(C)(C)C)c2)cc(C(C)(C)C)c1O`, the result was inactive.

Consider `CCCCCCCCCCCCCCCCC`, for which the compound was classed as inactive.

`CCc1cccc(C)c1N(C(=O)C(=O)O)C(C)COC` (stereo not given): the compound was classed as inactive.

Consider `CCn1c2ccccc2c2ccccc21`, for which the outcome was inactive.

Take `COC(F)(C(F)F)C(F)(F)F` (stereo not given): the compound was classed as inactive.

Turning to `O=C(O)CCC(F)(F)C(F)(F)C(F)(F)F`, the result was inactive.

As to `CC(=O)c1ccccc1N`, the result was inactive.

`NC(=O)C(F)(F)C(F)(F)C(F)(F)C(F)(F)C(N)=O`: the result was inactive.

For `CCC/C=C/CO`, the result was inactive.

`FC(F)(F)C(F)(F)C(F)(F)C(F)(F)C(F)(F)C(F)(F)CC[Si](Cl)(Cl)Cl`: the compound was classed as inactive.

On to `NC(O)(C(F)(F)F)C(F)(F)F`, for which the compound was called inactive.

Turning to `CCOCOCC`, the compound was classed as inactive.

Consider `COC(=O)c1ccc(C=O)cc1`, for which the compound was called inactive.

On to `Cc1ccc2c(c1)OCC(=O)CO2`, for which the result was inactive.

Turning to `O=C(O)CCC(F)(F)C(F)(F)C(F)(F)C(F)(F)C(F)(F)C(F)(F)C(F)(F)F`, the call was inactive.
